ADAM17 inh – inhibits human ADAM17. P78536. recombinant ADAM17, EDANS/DABCYL FRET peptide cleavage. inhibition, % at 6.95 µM. 370,000 tested, 0.83% active;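 active = inhibition above the mean of compounds lying between control limits plus 3 SD, set per campaign, cut at about 8.5% in these data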
ADAM10 inh – inhibits human ADAM10. O14672. recombinant ADAM10, EDANS/DABCYL FRET peptide cleavage, 3 h. inhibition, % at 7 µM. 370,000 tested, 0.62% active. AID 720582;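 active = inhibition above a per-campaign cutoff equal to the mean of compounds falling between control-based bounds plus 3 SD, cut at about 20% in these data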
PLC-gamma1 inh – blocks human PLC-gamma1 enzyme activity; P19174; purified PLC-gamma1, fluorogenic substrate, fluorescence; inhibition, % at 12.2 µM; 370,000 tested, 0.84% active; AID 720700; in the data active = inhibition above about 9.5%
PLC-beta3 inh – PLC-beta3 (human) inhibition, primary screen; Q01970; inhibition, % at 12.2 µM; 370,000 tested, 0.18% active; Purified PLC-beta3, fluorogenic substrate, fluorescence; in the data active = inhibition above about 11%
HGIII-sPLA2 inh – Blocks human group III sPLA2 activity; Q9NZ20; QFRET BODIPY PC-A2 liposome hydrolysis, fluorescence; inhibition, % at 12.2 µM; 370,000 tested, 0.56% active;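 active = inhibition above mean plus 3 SD of compounds lying within the high and low control bounds, cut at about 19% in these data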
KLK7 zymogen act – activates the human kallikrein-7 zymogen; purified proKLK7, EDANS-DABCYL substrate fluorescence; 100% is mature enzyme control, 0% vehicle; activation, % at 7 µM; 370,000 tested, 0.9% active;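 active = activation above the mean of all tested compounds plus 3 SD, computed per campaign excluding outliers beyond control limits, cut at about 13% in these data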
ADAM10 confirm – confirmation of inhibitors of human ADAM10. shares compounds with ADAM10 inh. ADAM10 QFRET peptide cleavage, EDANS fluorescence. inhibition, % at 6.95 µM. 2,100 tested, 1% active;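 active = inhibition above about 20% chosen separately for each screening run, limit read from the data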
ADAM17 counter – counter-screen for ADAM10 exosite inhibitors: inhibitors of human ADAM17; shares compounds with ADAM10 inh; ADAM17 QFRET peptide cleavage, EDANS fluorescence; inhibition, % at 6.95 µM; 2,100 tested, 0.5% active;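 active = mean triplicate inhibition above the solvent-only control wells' mean plus 3 SD, cut at about 12% in these data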
Large screens that a line does not name were inactive (follow-up assays come after a bar, where shown). Compounds with a hit are over-represented: about 3.4% of the library has one in this group of screens.

CC(C)(C)c1csc(NC(=O)c2ccccc2O)n1	none
Oc1ccc(F)cc1-c1cc(-c2ccc3c(c2)OCCO3)n[nH]1	ADAM10 inh 23.3 | ADAM10 confirm inactive | ADAM17 counter inactive
O=C(Nc1ccccc1)C1=C[C@H](c2ccc(C(F)(F)F)cc2)C[C@H](OCc2ccc(CO)cc2)O1	ADAM17 inh 8.6, ADAM10 inh 26 | ADAM10 confirm inactive | ADAM17 counter inactive
C[C@@H]1CCCCO[C@H](CN(C)S(=O)(=O)c2cccs2)[C@@H](C)CN([C@H](C)CO)C(=O)c2cc(NC(=O)Nc3ccc4c(c3)OCO4)ccc2O1	ADAM10 inh 20 | ADAM10 confirm inactive | ADAM17 counter inactive
C=CCN1C(=O)[C@H](CC(=O)NCc2ccccc2)[C@@]2(C(=O)OCC)CCCC=C12	none
O=C(CCc1ccncc1)N1CCCC(Nc2ccc(F)cc2)C1 (stereo not given)	none
COc1cc(OC)cc(C(=O)N[C@H](C(=O)OCC(=O)Nc2ccc(OC)c(OC)c2)C(C)C)c1	none
CC(C)(C)N(NC(=O)NCCCl)C(=O)c1ccccc1Cl	none
CCOC(=O)[C@]12CCCCC/C=C\1N(Cc1ccc(OC)cc1)C(=O)[C@H]2CC(=O)NCCC(C)C	none
N#Cc1c(N)[nH]c2ccc(Sc3ccccc3)cc12	ADAM10 inh 25.5 | ADAM10 confirm inactive | ADAM17 counter inactive
CCc1nnc(NC(=O)c2cc(C)oc2C)s1	none
CCOc1ccc(CCN2C(=S)N([C@@H](Cc3ccc(O)cc3)CN3CCC[C@@H]3CN3C(=S)NC[C@@H]3CC(C)C)C[C@@H]2Cc2ccccc2)cc1	ADAM10 inh 21 | ADAM10 confirm inactive | ADAM17 counter inactive
O=C(Nc1cccc(C(F)(F)F)c1)C1Cc2c(-c3ccccc3)ccnc2O1 (stereo not given)	ADAM10 inh 21.7 | ADAM10 confirm inactive | ADAM17 counter inactive
COc1ccc(-c2csc(C(O)(c3ccccc3)C(F)(F)F)n2)cc1 (stereo not given)	none
C[C@@H]1CN([C@@H](C)COC(=O)C(C)(C)C)C(=O)c2cc(NC(=O)Nc3ccccc3)ccc2O[C@@H](C)CCCCO[C@H]1CN(C)S(=O)(=O)c1ccc(F)cc1	ADAM10 inh 25 (no result: KLK7 zymogen act) | ADAM10 confirm inactive | ADAM17 counter inactive
COc1ccc(CN2C[C@]3(C=C(C)Cn4c(=O)n(-c5ccccc5)c(=O)n43)N=C2NC(=O)c2ccccc2)c(OC)c1	none
CCOC(=O)c1ccc(NC(=O)c2nc[nH]c2C(=O)N[C@@H](CC(C)C)C(=O)OC(C)(C)C)cc1	none
O=C1NC[C@H](c2ccccc2)OC(=O)[C@@H](Cc2ccc(F)cc2)CC/C=C/C[C@@H]1CC(=O)N(CCO)Cc1ccccc1	ADAM10 inh 23 | ADAM10 confirm inactive | ADAM17 counter inactive
COc1ccccc1CN[C@@H]1CC[C@@]23CCCN2C(=O)CCC[C@H]3C1	none (no result: KLK7 zymogen act)
O=C1C(=Cc2cn(-c3ccccc3)nc2-c2ccc(OCc3ccccc3F)cc2)SC(=S)N1CCS(=O)(=O)O	ADAM10 inh 26 | ADAM10 confirm inactive | ADAM17 counter inactive
CC(=O)c1cccc(-c2ccnc3c2CC(C(=O)Nc2ccc(Cl)c(C(F)(F)F)c2)O3)c1 (stereo not given)	ADAM10 inh 26.2 | ADAM10 confirm inactive | ADAM17 counter inactive
COC(=O)C1=C(C)N(Cc2ccccc2C(F)(F)F)C(=NCc2ccc(OC)cc2)NC1CCc1ccccc1 (stereo not given)	none
CC(C)N(Cc1cn(Cc2ccccc2)nn1)S(=O)(=O)c1ccc(F)cc1Br	none
CCOC(=O)C1(CC2CCCCO2)CCN(C(=O)Nc2ccc(SC)cc2)CC1 (stereo not given)	none
OC(c1ccccc1)(c1nc(-c2ccc(Cl)cc2)cs1)C(F)(F)F (stereo not given)	ADAM10 inh 23 | ADAM10 confirm inactive | ADAM17 counter inactive
CC1CC(C)CN(C(=S)SCc2nc(N)nc(Nc3ccccc3)n2)C1 (stereo not given)	ADAM10 inh 28 | ADAM10 confirm inactive | ADAM17 counter inactive
COC(=O)[C@]12C[C@H](CC(=O)N3CCC(c4ccccc4)CC3)C(=O)N(Cc3ccccc3)C1=C[C@H](C1CCCC1)O[C@@H]2C	none
COc1ccc(C)cc1NS(=O)(=O)c1ccc(NC(=O)CN(c2cc([N+](=O)[O-])ccc2C)S(C)(=O)=O)cc1	ADAM17 inh 9.1, ADAM10 inh 23 | ADAM10 confirm inactive | ADAM17 counter inactive
CCOC(=O)c1sc(SC)nc1N	none
CCc1c(C#N)c(SCCC(=O)Nc2cccc(OC)c2)nc2c1C(=O)CC(C)(C)C2	ADAM10 inh 21.9 | ADAM10 confirm inactive | ADAM17 counter inactive
CCOc1ccccc1NC(=O)NNC(=O)CCn1nc(C)c([N+](=O)[O-])c1C	none
COc1ccc(CNC(=O)c2cccc(S(=O)(=O)N3CCCCC3)c2)cc1OC	none
CCOC(=O)C1(Cc2ccccc2)CCN(Cc2ccc(C)cc2)CC1	none
O=C1CCCC(=O)N1c1ccc(N2CCN(c3ccccc3)CC2)c([N+](=O)[O-])c1	none
O=C(CSc1nc2ccc(Cl)cc2[nH]1)Nc1ccc2c(c1)CCC2	none
COc1ccc2c(c1)[C@H]1[C@H](CO2)[C@H](c2ccccc2)[C@]2(C)C(=O)Nc3ccccc3C(=O)N12	none
COc1ccc(C(=O)O[C@@H]2CCC[C@@]3(C(=O)N(Cc4ccccc4)c4ccccc43)[C@H]2NC(=O)CCc2ccccc2)cc1OC	ADAM10 inh 20 | ADAM10 confirm inactive | ADAM17 counter inactive
COc1cc(/C=N/NC(=O)c2cc(-c3cccc(OC(C)C)c3)nc3ccccc23)ccc1O	ADAM10 inh 27.6 | ADAM10 confirm inactive | ADAM17 counter inactive
O=C1c2cccc(OCc3ccc(F)cc3)c2CCN1Cc1ccccc1	ADAM10 inh 20 | ADAM10 confirm inactive | ADAM17 counter inactive
COc1ccc(/C=N/NC(=O)c2ccn[nH]2)cc1COc1ccc(Cl)cc1Cl	ADAM10 inh 21 | ADAM10 confirm inactive | ADAM17 counter inactive
CCNC(=O)N(C)c1nncnc1C(=O)NC	none
CC(=O)c1ccccc1-c1csc2ncnc(Sc3nnnn3C)c12	ADAM10 inh 76.1 | ADAM10 confirm inactive | ADAM17 counter inactive
C[C@H]1CN([C@@H](C)CO)C(=O)c2cccc(NC(=O)Nc3ccc(C(F)(F)F)cc3)c2O[C@@H]1CN(C)S(=O)(=O)c1ccccc1	ADAM17 inh 21, ADAM10 inh 40 | ADAM10 confirm inactive | ADAM17 counter inactive
Cc1[nH]n(-c2ccc([N+](=O)[O-])cc2)c(=O)c1C=NCCN1CCN(C(=O)c2ccccc2)CC1	ADAM10 inh 21 | ADAM10 confirm inactive | ADAM17 counter inactive
Cc1c(Cl)cccc1NC(=O)CNC(=O)Cc1c[nH]c2ccccc12	ADAM10 inh 33 | ADAM10 confirm inactive | ADAM17 counter inactive

High-throughput results from PubChem.
